Results reported in PubChem BioAssay.
The source made the active and inactive calls.

Tests used:
[1] = test system: PRMT1 (protein arginine N-methyltransferase 1); test: PRMT1 binders on small-molecule microarrays, primary screen, biochemical, small-molecule microarray, 635 nm fluorescence (AID 1088); settings: small-molecule microarray binding, higher = more signal;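 further: binding of Prmt1 protein to compounds spotted on small-molecule microarray slides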
[2] = yeast growth modulation, basal conditions, primary screen, YJM789 clinical isolate, OD600, 24 h (AID 1089);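 further: growth of clinical yeast isolate S. cerevisiae YJM 789 seeded 1000 cells per well; test concentration not given here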; settings: S. cerevisiae YJM789 growth, higher = more signal, called active from +8 up or from −8 down
[3] = fission yeast growth modulation, primary screen, strain 972, OD600, 24 h, no modulator (AID 1090);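 further: basal condition with compound alone and no growth modifier present; test concentration not given here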; settings: S. pombe 972 growth, higher = more signal, called active from +8 up or from −8 down
[4] = S. cerevisiae growth modulation with rapamycin, primary screen, strain BY4716, OD600, 96 h (AID 1091); settings: higher = more signal, called active from +8 up or from −8 down; further: test concentration not given here
[5] = target: Torsin-1A-interacting protein 2 (Homo sapiens) (UniProt Q8NFQ8); test: LULL1 binders on small-molecule microarray, primary screen, cell lysate, human LULL1 lysate, 635/667 nm fluorescence (AID 1092); settings: hLULL1 lysate binding, 635 nm fluorescence, higher = more signal;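 further: probe is lysate of COS7 cells overexpressing human LULL1; score merges per-feature 667 nm fluorescence with signal-to-noise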
[6] = E. coli growth modulation, two-sided OD650, primary screen, E. coli filamentation project, strain DRC41, 24 h (AID 1093); settings: OD650, 24 h, higher = more signal, called active from +8 up or from −8 down;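 further: MC1000 strain lacking acrAB efflux and sulA so SOS filamentation is blocked; test concentration not given here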
[7] = small-molecule microarray binders of probe aLefty2, primary screen, biochemical, biotinylated probe, 635/667 nm fluorescence (AID 1094); settings: higher = more signal;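 further: score merges spot fluorescence near 667 nm with spot signal-to-noise ratio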
[8] = test system: Noggin (protein binding on small-molecule microarray); test: Noggin binders on small-molecule microarray, primary screen, biochemical, 635/667 nm fluorescence (AID 1095); settings: 635 nm fluorescence, higher = more signal;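 further: score merges 667 nm feature fluorescence with signal to noise over triplicate slides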
[9] = target: Neurogenic locus notch homolog protein 3 (Homo sapiens) (UniProt Q9UM47); test: NOTCH3 binders on small-molecule microarray, primary screen, biochemical, 635/667 nm fluorescence (AID 1096); settings: NOTCH3 binding, 635 nm fluorescence, higher = more signal
[10] = small-molecule microarray binders of probe aEGFR, primary screen, biochemical, biotinylated probe, 635/667 nm fluorescence (AID 1097); settings: higher = more signal;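 further: probe is a biotinylated anti-EGFR antibody binding compounds printed on slides; score combines fluorescence near 667 nm and signal to noise of each spot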
[11] = test system: Plasmodium falciparum Sir2 (PF13_0152, Sir2A); test: pfSir2 binders on small-molecule microarrays, primary screen, biochemical, small-molecule microarray, 635 nm fluorescence (AID 1098); settings: small-molecule microarray binding, fluorescence 635 nm; higher = more signal;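 further: score merges spot fluorescence intensity with its signal-to-noise ratio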
[12] = small-molecule microarray binders of probe aDKK1, primary screen, biochemical, biotinylated probe, 635/667 nm fluorescence (AID 1099); settings: higher = more signal;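 further: score merges 667nm spot fluorescence with signal to noise across triplicate slides; reference of the scale not given here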
[13] = small-molecule microarray binders of probe aCHRDL2, primary screen, biochemical, biotinylated probe, 635/667 nm fluorescence (AID 1100); settings: higher = more signal
[14] = splicing luciferase reporter signal modulators, primary screen, spliceosome inhibition project, cell-based, HEK293, splice +/- reporter (AID 1101); settings: luminescence, 24 h, higher = more signal, called active from +8 up or from −8 down;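 further: HEK293 cells carrying a splicing-competent luciferase reporter gene; test concentration not given here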
[15] = target: Fibroblast growth factor 10 (Homo sapiens) (UniProt O15520); test: FGF10 binders on small-molecule microarrays, primary screen, biochemical, small-molecule microarray, 635 nm fluorescence (AID 1102); settings: FGF10 binding, fluorescence 635 nm, higher = more signal
[16] = test system: glycogen synthase kinase-3 (GSK3A per assay name; protocol says GSK3B); test: GSK3 binders on small-molecule microarrays, primary screen, biochemical, small-molecule microarray, 635 nm fluorescence, GSK3A (AID 1103); settings: small-molecule microarray binding, fluorescence 635 nm; higher = more signal; further: the record names both GSK3A and GSK3B
[17] = target: Epidermal growth factor receptor (Homo sapiens) (UniProt P00533); test: EGFR binders on small-molecule microarrays, primary screen, biochemical, small-molecule microarray, 635 nm fluorescence (AID 1104); settings: EGFR binding, higher = more signal;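 further: score merges 667 nm emission intensity with spot signal to noise over triplicate slides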
[18] = target: Follistatin-related protein 3 (Homo sapiens) (UniProt O95633); test: FSTL3 binders on small-molecule microarrays, primary screen, biochemical, small-molecule microarray, 635 nm fluorescence (AID 1105); settings: FSTL3 binding, higher = more signal;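 further: score merges emission near 667 nm and signal to noise per printed spot across three slides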
[19] = target: Dickkopf-related protein 1 (Homo sapiens) (UniProt O94907); test: DKK1 binders on small-molecule microarrays, primary screen, biochemical, small-molecule microarray, 635 nm fluorescence scan (AID 1106); settings: DKK1 binding, higher = more signal;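 further: score merges emission near 667 nm with signal to noise over three replicate slides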
[20] = test system: Inhibin beta A chain (activin A); test: INHBA (activin A) binders on microarrays, primary screen, biochemical, small-molecule microarray, 635 nm fluorescence scan (AID 1107); settings: small-molecule microarray binding, higher = more signal;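 further: mouse activin A protein probed at 4.33 µg/mL on printed slides; score merges bound-protein fluorescence near 667 nm with spot signal-to-noise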

Sequence of Neurogenic locus notch homolog protein 3 (Homo sapiens) (Q9UM47 whole entry, looked up): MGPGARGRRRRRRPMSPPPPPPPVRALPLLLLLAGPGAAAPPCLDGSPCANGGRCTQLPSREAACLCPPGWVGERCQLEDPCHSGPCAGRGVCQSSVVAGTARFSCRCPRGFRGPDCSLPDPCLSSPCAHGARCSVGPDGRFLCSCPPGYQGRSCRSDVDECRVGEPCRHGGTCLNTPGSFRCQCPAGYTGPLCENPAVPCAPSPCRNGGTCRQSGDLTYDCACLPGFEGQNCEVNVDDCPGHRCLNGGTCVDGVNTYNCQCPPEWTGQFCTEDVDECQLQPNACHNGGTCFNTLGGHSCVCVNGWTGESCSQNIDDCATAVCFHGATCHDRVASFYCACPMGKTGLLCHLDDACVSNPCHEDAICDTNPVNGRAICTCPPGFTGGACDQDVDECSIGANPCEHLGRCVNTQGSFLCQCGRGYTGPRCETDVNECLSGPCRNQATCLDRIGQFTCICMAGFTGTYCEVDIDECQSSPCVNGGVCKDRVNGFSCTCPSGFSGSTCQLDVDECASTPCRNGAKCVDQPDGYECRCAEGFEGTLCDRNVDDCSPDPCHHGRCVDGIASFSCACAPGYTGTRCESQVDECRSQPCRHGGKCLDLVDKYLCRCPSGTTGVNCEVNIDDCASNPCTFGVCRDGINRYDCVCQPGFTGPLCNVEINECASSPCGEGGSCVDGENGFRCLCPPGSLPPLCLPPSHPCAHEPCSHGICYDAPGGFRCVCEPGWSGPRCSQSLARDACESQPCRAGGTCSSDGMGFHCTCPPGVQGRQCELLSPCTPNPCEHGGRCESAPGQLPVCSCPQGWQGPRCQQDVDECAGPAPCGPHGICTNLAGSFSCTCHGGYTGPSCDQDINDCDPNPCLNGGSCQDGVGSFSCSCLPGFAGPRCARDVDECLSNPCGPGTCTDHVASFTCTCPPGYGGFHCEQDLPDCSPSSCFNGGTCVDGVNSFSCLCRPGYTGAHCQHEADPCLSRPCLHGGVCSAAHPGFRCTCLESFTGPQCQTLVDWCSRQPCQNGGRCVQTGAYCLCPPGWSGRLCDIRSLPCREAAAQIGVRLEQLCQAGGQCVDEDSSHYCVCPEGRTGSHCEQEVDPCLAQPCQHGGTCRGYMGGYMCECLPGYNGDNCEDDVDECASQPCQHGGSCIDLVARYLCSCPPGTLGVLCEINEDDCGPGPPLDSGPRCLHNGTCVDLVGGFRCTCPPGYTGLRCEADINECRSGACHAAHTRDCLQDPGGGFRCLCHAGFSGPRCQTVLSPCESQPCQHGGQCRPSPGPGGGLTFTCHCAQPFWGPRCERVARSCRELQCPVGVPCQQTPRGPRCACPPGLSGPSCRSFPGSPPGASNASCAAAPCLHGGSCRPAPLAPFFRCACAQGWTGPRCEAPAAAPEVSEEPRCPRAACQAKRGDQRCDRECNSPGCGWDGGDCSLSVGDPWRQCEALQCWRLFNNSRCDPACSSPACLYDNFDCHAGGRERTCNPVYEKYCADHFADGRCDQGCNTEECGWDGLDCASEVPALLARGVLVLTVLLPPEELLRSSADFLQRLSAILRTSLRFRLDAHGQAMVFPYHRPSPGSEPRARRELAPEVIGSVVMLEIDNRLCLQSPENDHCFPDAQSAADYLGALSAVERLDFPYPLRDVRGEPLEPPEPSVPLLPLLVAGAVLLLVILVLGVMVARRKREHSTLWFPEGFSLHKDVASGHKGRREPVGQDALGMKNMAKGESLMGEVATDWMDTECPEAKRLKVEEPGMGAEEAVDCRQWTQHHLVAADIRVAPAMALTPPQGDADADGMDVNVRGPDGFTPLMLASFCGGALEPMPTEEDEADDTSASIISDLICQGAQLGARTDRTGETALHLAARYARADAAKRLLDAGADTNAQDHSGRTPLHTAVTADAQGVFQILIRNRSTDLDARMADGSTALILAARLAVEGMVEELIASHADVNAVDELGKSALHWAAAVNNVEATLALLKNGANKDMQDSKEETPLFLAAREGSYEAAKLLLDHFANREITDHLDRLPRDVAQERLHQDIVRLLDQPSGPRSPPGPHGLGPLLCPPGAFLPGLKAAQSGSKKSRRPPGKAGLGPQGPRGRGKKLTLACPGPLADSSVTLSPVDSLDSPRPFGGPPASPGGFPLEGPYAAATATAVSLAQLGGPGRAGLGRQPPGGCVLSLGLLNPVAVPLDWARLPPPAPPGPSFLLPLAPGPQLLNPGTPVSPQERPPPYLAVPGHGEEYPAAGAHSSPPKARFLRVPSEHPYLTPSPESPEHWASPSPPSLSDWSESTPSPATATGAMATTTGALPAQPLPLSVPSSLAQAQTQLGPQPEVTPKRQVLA
Sequence of Epidermal growth factor receptor (Homo sapiens) (P00533 whole entry, looked up): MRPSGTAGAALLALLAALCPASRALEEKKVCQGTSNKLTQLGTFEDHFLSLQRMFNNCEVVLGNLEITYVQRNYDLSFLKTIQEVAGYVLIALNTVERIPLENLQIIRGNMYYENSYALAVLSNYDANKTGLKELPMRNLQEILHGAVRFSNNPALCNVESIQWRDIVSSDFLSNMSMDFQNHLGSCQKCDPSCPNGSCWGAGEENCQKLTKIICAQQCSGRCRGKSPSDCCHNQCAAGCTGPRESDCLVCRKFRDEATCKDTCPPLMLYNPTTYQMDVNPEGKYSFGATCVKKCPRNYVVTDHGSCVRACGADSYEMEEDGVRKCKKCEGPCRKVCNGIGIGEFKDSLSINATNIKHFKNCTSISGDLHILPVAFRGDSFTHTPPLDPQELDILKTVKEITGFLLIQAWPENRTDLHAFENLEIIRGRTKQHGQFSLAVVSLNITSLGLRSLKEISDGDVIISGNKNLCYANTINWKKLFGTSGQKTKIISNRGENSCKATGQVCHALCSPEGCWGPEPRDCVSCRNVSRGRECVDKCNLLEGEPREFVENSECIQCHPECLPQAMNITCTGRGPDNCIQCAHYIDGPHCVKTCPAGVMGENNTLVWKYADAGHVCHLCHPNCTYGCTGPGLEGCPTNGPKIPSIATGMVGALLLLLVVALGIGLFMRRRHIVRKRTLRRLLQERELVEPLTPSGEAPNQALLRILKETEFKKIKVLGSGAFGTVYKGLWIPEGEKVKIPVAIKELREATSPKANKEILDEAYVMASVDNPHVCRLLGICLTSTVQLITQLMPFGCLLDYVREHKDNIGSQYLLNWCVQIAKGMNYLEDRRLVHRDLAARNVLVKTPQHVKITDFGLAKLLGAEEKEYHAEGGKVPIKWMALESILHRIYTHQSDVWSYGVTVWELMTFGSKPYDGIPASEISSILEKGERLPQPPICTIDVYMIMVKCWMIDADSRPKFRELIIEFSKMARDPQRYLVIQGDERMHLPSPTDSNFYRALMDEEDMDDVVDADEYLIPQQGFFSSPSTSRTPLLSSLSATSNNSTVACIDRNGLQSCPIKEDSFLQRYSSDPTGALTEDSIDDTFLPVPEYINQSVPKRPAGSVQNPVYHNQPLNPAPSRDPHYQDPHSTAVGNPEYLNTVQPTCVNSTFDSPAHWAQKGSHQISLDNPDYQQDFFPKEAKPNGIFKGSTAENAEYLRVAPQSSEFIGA
Sequence of Dickkopf-related protein 1 (Homo sapiens) (O94907 whole entry, looked up): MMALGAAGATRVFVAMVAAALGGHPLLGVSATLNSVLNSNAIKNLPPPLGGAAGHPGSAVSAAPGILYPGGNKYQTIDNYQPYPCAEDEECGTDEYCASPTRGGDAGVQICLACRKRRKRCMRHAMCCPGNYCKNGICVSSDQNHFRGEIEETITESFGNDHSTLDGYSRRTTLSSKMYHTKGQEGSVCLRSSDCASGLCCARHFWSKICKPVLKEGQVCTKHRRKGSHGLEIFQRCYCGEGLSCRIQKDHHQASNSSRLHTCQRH
Sequence of Follistatin-related protein 3 (Homo sapiens) (O95633 whole entry, looked up): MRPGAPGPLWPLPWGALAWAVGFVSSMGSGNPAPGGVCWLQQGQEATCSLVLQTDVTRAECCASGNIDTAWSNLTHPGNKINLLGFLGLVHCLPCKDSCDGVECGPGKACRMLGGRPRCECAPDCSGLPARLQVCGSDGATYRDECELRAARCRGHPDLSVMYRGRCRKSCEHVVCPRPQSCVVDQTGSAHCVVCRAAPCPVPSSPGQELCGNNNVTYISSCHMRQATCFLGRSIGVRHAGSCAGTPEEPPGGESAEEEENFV
Sequence of Fibroblast growth factor 10 (Homo sapiens) (O15520 whole entry, looked up): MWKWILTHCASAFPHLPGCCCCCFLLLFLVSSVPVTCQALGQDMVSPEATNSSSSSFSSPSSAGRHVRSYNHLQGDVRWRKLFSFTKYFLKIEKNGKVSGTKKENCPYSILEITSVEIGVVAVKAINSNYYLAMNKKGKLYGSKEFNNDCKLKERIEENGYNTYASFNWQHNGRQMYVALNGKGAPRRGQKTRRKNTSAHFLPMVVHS
Sequence of Torsin-1A-interacting protein 2 (Homo sapiens) (Q8NFQ8 whole entry, looked up): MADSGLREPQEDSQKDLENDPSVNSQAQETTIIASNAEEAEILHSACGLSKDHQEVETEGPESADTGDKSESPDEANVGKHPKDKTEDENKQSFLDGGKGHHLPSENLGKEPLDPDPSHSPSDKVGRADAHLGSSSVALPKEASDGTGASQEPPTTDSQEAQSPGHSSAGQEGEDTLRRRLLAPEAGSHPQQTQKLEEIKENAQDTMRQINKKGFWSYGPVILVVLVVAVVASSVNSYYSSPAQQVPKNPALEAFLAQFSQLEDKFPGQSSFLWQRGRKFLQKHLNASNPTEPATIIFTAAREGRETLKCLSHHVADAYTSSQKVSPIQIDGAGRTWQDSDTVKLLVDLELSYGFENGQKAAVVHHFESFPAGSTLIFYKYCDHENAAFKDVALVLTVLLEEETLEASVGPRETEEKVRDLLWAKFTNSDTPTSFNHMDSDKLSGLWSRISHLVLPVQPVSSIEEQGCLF

**Q.** What does the source list for `COCCOC(=O)N1C(=O)[C@@]2(c3cc(C#CCNC(N)=O)ccc31)[C@H](c1ccc(OCCO)cc1)N1[C@H](c3ccccc3)[C@H](c3ccccc3)OC(=O)[C@H]1[C@@H]2C(=O)Nc1nc2ccccc2s1`?
**A.** composite z-score [1]: 0.75; z-score [2]: 1.55 (inactive); z-score [3]: 1.11 (inactive); z-score [4]: 3.55 (inactive); composite z-score [5]: 0.376; z-score [6]: 2.56 (inactive); composite z-score [7]: 0.162; composite z-score [8]: 0.895; composite z-score [9]: 0.865; composite z-score [10]: 0.0894; composite z-score [11]: 0.337; composite z-score [12]: 0.997; composite z-score [13]: 0.88; z-score [14]: 0.0697 (inactive); composite z-score [15]: 0.574; composite z-score [16]: -0.289; composite z-score [17]: 0.0231; composite z-score [18]: 1.01; composite z-score [19]: 1; composite z-score [20]: 0.926

**Q.** For `COC(=O)[C@@]1(Cc2ccccc2N=[N+]=[N-])N=C(c2ccc(OCCCO)cc2)O[C@H]1c1ccccc1CN=[N+]=[N-]`, which composite z-score [1] is on record?
**A.** 1.41

**Q.** And the z-score [2]?
**A.** 0.653 (inactive)

**Q.** And the z-score [3]?
**A.** -1.3 (inactive)

**Q.** And the z-score [4]?
**A.** 28.5 (active)

**Q.** And the composite z-score [5]?
**A.** 2.6

**Q.** What about the z-score [6] of the same compound?
**A.** 0.255 (inactive)

**Q.** And the composite z-score [7]?
**A.** 0.0641

**Q.** And the composite z-score [8]?
**A.** 0.836

**Q.** What about the composite z-score [9] of the same compound?
**A.** 0.041

**Q.** And the composite z-score [10]?
**A.** -0.114

**Q.** What about the composite z-score [11] of the same compound?
**A.** 1.16

**Q.** And the composite z-score [12]?
**A.** 0.733

**Q.** And the composite z-score [13]?
**A.** 0.771

**Q.** And the z-score [14]?
**A.** 1.07 (inactive)

**Q.** What about the composite z-score [15] of the same compound?
**A.** 0.468

**Q.** What about the composite z-score [16] of the same compound?
**A.** 0.393

**Q.** What about the composite z-score [17] of the same compound?
**A.** -0.34

**Q.** What about the composite z-score [18] of the same compound?
**A.** -0.0014

**Q.** And the composite z-score [19]?
**A.** -0.304

**Q.** And the composite z-score [20]?
**A.** 1.13

**Q.** Which composite z-score [1] does the source give for `O=C1c2ccccc2[C@](Cc2ccccc2I)(C(=O)NCc2ccccc2)[C@H](c2ccc(CO)cc2)N1Cc1ccccc1C(F)(F)F` here?
**A.** 1.27

**Q.** What about the z-score [2] of the same compound?
**A.** 0.417 (inactive)

**Q.** And the z-score [3]?
**A.** -1.05 (inactive)

**Q.** And the z-score [4]?
**A.** 0.304 (inactive)

**Q.** And the composite z-score [5]?
**A.** 2.44

**Q.** And the z-score [6]?
**A.** 1.03 (inactive)

**Q.** And the composite z-score [7]?
**A.** -0.0345

**Q.** And the composite z-score [8]?
**A.** -1.05

**Q.** What about the composite z-score [9] of the same compound?
**A.** -0.785

**Q.** And the composite z-score [10]?
**A.** -0.179

**Q.** What about the composite z-score [11] of the same compound?
**A.** 0.74

**Q.** And the composite z-score [12]?
**A.** 0.606

**Q.** And the composite z-score [13]?
**A.** 1.11

**Q.** What about the z-score [14] of the same compound?
**A.** -0.984 (inactive)

**Q.** What about the composite z-score [15] of the same compound?
**A.** -0.881

**Q.** And the composite z-score [16]?
**A.** -1.42

**Q.** What about the composite z-score [17] of the same compound?
**A.** -1.39

**Q.** And the composite z-score [18]?
**A.** -1.27

**Q.** And the composite z-score [19]?
**A.** -2.07

**Q.** What about the composite z-score [20] of the same compound?
**A.** 0.623

**Q.** For `C=C(CCCC)C(=O)CC[C@@H](OC(=O)c1cccnc1)c1cccc(OCCO)c1`, which composite z-score [1] is on record?
**A.** 1.12

**Q.** And the z-score [2]?
**A.** -0.323 (inactive)

**Q.** What about the z-score [3] of the same compound?
**A.** -2.6 (inactive)

**Q.** What about the z-score [4] of the same compound?
**A.** -0.2 (inactive)

**Q.** What about the composite z-score [5] of the same compound?
**A.** 0.136

**Q.** What about the z-score [6] of the same compound?
**A.** 0.493 (inactive)

**Q.** What about the composite z-score [7] of the same compound?
**A.** -0.186

**Q.** And the composite z-score [8]?
**A.** 0.491

**Q.** What about the composite z-score [9] of the same compound?
**A.** 0.145

**Q.** What about the composite z-score [10] of the same compound?
**A.** -0.145

**Q.** And the composite z-score [11]?
**A.** 1.48

**Q.** And the composite z-score [12]?
**A.** -0.246

**Q.** What about the composite z-score [13] of the same compound?
**A.** 0.238

**Q.** What about the z-score [14] of the same compound?
**A.** 3.57 (inactive)

**Q.** And the composite z-score [15]?
**A.** 0.72

**Q.** And the composite z-score [16]?
**A.** 0.13

**Q.** And the composite z-score [17]?
**A.** -0.237

**Q.** And the composite z-score [18]?
**A.** -0.242

**Q.** And the composite z-score [19]?
**A.** 0.265

**Q.** And the composite z-score [20]?
**A.** 1.2

**Q.** Which composite z-score [1] does the source give for `C=CCNC(=O)[C@H]1[C@@H]2C(=O)O[C@@H](c3ccccc3)[C@@H](c3ccccc3)N2[C@@H](c2ccccc2OCCO)[C@]12C(=O)N(C(=O)OCCOC)c1ccc(C#CCC(C(=O)OC)C(=O)OC)cc12` here?
**A.** 1.55

**Q.** And the z-score [2]?
**A.** 0.759 (inactive)

**Q.** What about the z-score [3] of the same compound?
**A.** -1.68 (inactive)

**Q.** And the z-score [4]?
**A.** 5.51 (inactive)

**Q.** What about the composite z-score [5] of the same compound?
**A.** 2.97

**Q.** And the z-score [6]?
**A.** 3.27 (inactive)

**Q.** And the composite z-score [7]?
**A.** 0.0757

**Q.** And the composite z-score [8]?
**A.** 1.15

**Q.** What about the composite z-score [9] of the same compound?
**A.** 1.03

**Q.** And the composite z-score [10]?
**A.** 0.0343

**Q.** And the composite z-score [11]?
**A.** 1.1

**Q.** What about the composite z-score [12] of the same compound?
**A.** 0.572

**Q.** And the composite z-score [13]?
**A.** 0.155

**Q.** What about the z-score [14] of the same compound?
**A.** -1.69 (inactive)

**Q.** What about the composite z-score [15] of the same compound?
**A.** 0.541

**Q.** And the composite z-score [16]?
**A.** 1.29

**Q.** And the composite z-score [17]?
**A.** 0.328

**Q.** And the composite z-score [18]?
**A.** 0.919

**Q.** And the composite z-score [19]?
**A.** 0.271

**Q.** What about the composite z-score [20] of the same compound?
**A.** 0.641
